Data from PubChem BioAssay (EPA / NIEHS).
Several values for one entry are separate records, joined by “and”; a condition that tells them apart may be missing. Equal values may be shown once. More than one record can exist for a structure, and the calls need not agree. Activity calls are given as the source filed them. How the source made its calls: active means hit-call score of the fitted dose curve at least 0.9, where 1 is the maximum; inactive means score below 0.9.

How the values were obtained:
Settings in all cases: mRNA level, 48 h; actives raise or lower the signal
[1] = read-out: flavin-containing dimethylaniline monooxygenases 3 (FMO3), FMO3 (gene 2328); assay: LTEA_HepaRG_FMO3: Life Technologies and Expression Analysis (LTEA) Assay for flavin-containing dimethylaniline monooxygenases 3 (FMO3) using HepaRG (AID 2283453)
Procedure, shortened: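 FMO3 transcript quantified by TaqMan qRT-PCR against three housekeeping genes after 48 h chemical exposure of HepaRG cells. Eight-point half-log series, top 100 uM, 0.5% DMSO vehicle; phenobarbital 1mM induction control; up- or down-regulation fitted.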

[2] = read-out: Cytochrome P450 (CYP1A1), CYP1A1 (gene 1543); assay: LTEA_HepaRG_CYP1A1: Life Technologies and Expression Analysis (LTEA) Assay for Cytochrome P450 (CYP1A1) using HepaRG (AID 2283454)
Procedure, shortened: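 Differentiated human HepaRG cells, after 48 h plating, exposed in duplicate for 48 h in serum-free induction medium to 8 half-log concentrations up to 100 uM in 0.5% DMSO. CYP1A1 mRNA by qRT-PCR, normalized to ACTB/GAPDH/POLR2A; bidirectional fit versus DMSO.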

[3] = read-out: CFLAR gene, CFLAR (gene 8837); assay: LTEA_HepaRG_CFLAR: Life Technologies and Expression Analysis (LTEA) Assay for CFLAR gene using HepaRG (AID 2283455)
Procedure, shortened: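 Transcript level by qRT-PCR (normalized to ACTB, GAPDH and POLR2A) after 48 h chemical exposure of HepaRG cells, top concentration 100 uM with half-log steps, 0.5% DMSO vehicle, duplicates; fitted bidirectionally against DMSO baseline.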

[4] = read-out: Forkhead box O1 (FOXO1), FOXO1 (gene 2308); assay: LTEA_HepaRG_FOXO1: Life Technologies and Expression Analysis (LTEA) Assay for Forkhead box O1 (FOXO1) using HepaRG (AID 2283456)
Procedure, shortened: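 FOXO1 transcript quantified by qRT-PCR after 48 h chemical exposure (top 100 uM, half-log steps, 0.5% DMSO) of HepaRG cells, housekeeping-normalized (ACTB/GAPDH/POLR2A). Changes fitted in both directions relative to vehicle.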

[5] = read-out: growth arrest and DNA damage 45 (GADD45A), GADD45A (gene 1647); assay: LTEA_HepaRG_GADD45A: Life Technologies and Expression Analysis (LTEA) Assay for growth arrest and DNA damage 45 (GADD45A) using HepaRG (AID 2283458)
Procedure, shortened: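 Transcript induction or loss, quantified by TaqMan qRT-PCR against three housekeeping genes, is the read-out. HepaRG cells received chemicals for 48 h across eight half-log concentrations from 100 uM in 0.5% DMSO; gain and loss fitted relative to DMSO.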

[6] = read-out: Forkhead box O3 (FOXO3), FOXO3 (gene 2309); assay: LTEA_HepaRG_FOXO3: Life Technologies and Expression Analysis (LTEA) Assay for Forkhead box O3 (FOXO3) using HepaRG (AID 2283459)
Procedure, shortened: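 FOXO3 transcript measured by qRT-PCR (normalized to ACTB, GAPDH, POLR2A) after 48 h exposure of HepaRG cells in serum-free induction medium. Duplicates, eight half-log concentrations up to 100 uM, 0.5% DMSO; gain or loss fitted against DMSO.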

[7] = read-out: ABC Transporter (ABCB1), ABCB1 (gene 5243); assay: LTEA_HepaRG_ABCB1: Life Technologies and Expression Analysis (LTEA) Assay for ABC Transporter (ABCB1) using HepaRG (AID 2283460)
Procedure, shortened: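 ABCB1 transcript level measured by TaqMan qRT-PCR against three housekeeping genes after 48 h chemical exposure of differentiated HepaRG cells. Top concentration 100 uM, half-log steps, eight points, 0.5% DMSO vehicle; bidirectional fit relative to DMSO.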

[8] = read-out: growth arrest and DNA damage 45 (GADD45B), GADD45B (gene 4616); assay: LTEA_HepaRG_GADD45B: Life Technologies and Expression Analysis (LTEA) Assay for growth arrest and DNA damage 45 (GADD45B) using HepaRG (AID 2283461)
Procedure, shortened: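 Differentiated human HepaRG cells in serum-free induction medium exposed 48 h in duplicate to eight concentrations, top 100 uM, half-log steps, 0.5% DMSO. GADD45B mRNA by TaqMan qRT-PCR, normalized to ACTB, GAPDH, POLR2A; bidirectional fit versus DMSO.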

[9] = read-out: ABC Transporter (ABCC3), ABCC3 (gene 8714); assay: LTEA_HepaRG_ABCC3: Life Technologies and Expression Analysis (LTEA) Assay for ABC Transporter (ABCC3) using HepaRG (AID 2283462)
Procedure, shortened: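 Differentiated human HepaRG cells exposed 48 h in serum-free induction medium, 0.5% DMSO vehicle, 8-point half-log series to 100 uM in duplicate. ABCC3 mRNA by qRT-PCR, normalised to ACTB, GAPDH, POLR2A; bidirectional fit vs DMSO.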

[10] = read-out: ABC Transporter (ABCB11), ABCB11 (gene 8647); assay: LTEA_HepaRG_ABCB11: Life Technologies and Expression Analysis (LTEA) Assay for ABC Transporter (ABCB11) using HepaRG (AID 2283463)
Procedure, shortened: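 ABCB11 transcript levels quantified by TaqMan qRT-PCR against three housekeeping genes after 48 h chemical exposure of HepaRG cultures. Concentrations up to 100 uM in half-log steps, 0.5% DMSO vehicle; both induction and suppression scored.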

[11] = read-out: ABC Transporter (ABCC2), ABCC2 (gene 1244); assay: LTEA_HepaRG_ABCC2: Life Technologies and Expression Analysis (LTEA) Assay for ABC Transporter (ABCC2) using HepaRG (AID 2283464)
Procedure, shortened: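 Differentiated HepaRG cells in serum-free induction medium exposed 48 h to eight half-log concentrations up to 100 uM, 0.5% DMSO, in duplicate. ABCC2 mRNA measured by qRT-PCR (TaqMan, Fluidigm), normalized to ACTB, GAPDH and POLR2A. Fitted in both directions against DMSO.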

[12] = read-out: Broad substrate specificity ATP-binding cassette transporter ABCG2 (Homo sapiens) (UniProt Q9UNQ0); assay: LTEA_HepaRG_ABCG2: Life Technologies and Expression Analysis (LTEA) Assay for ABC Transporter (ABCG2) using HepaRG (AID 2283465)
Procedure, shortened: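 ABCG2 transcript was quantified by TaqMan qRT-PCR against three housekeeping genes in HepaRG cells. Cells were treated in duplicate for 48 h across an 8-point half-log series up to 100 uM, with 0.5% DMSO vehicle. Gain or loss versus DMSO was fit.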

[13] = read-out: ATP-citrate lyase (ACLY), ACLY (gene 47); assay: LTEA_HepaRG_ACLY: Life Technologies and Expression Analysis (LTEA) Assay for ATP-citrate lyase (ACLY) using HepaRG (AID 2283466)
Procedure, shortened: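 ACLY mRNA quantified by qRT-PCR on Fluidigm arrays against three housekeeping genes, after 48 h chemical treatment of HepaRG cells (top concentration 100 uM, half-log steps, 0.5% DMSO vehicle). Up- or down-regulation fitted relative to DMSO.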

[14] = read-out: Peroxisomal acyl-coenzyme A oxidase 1 (ACOX1) gene, ACOX1 (gene 51); assay: LTEA_HepaRG_ACOX1: Life Technologies and Expression Analysis (LTEA) Assay for Peroxisomal acyl-coenzyme A oxidase 1 (ACOX1) gene using HepaRG (AID 2283467)
Procedure, shortened: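 ACOX1 transcript levels were quantified by TaqMan qRT-PCR against three housekeeping genes after 48 h chemical exposure of differentiated human HepaRG cells. Exposure used eight half-log steps topping at 100 uM, 0.5% DMSO vehicle, in duplicate. Bidirectional curve fits were made relative to DMSO.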

[15] = read-out: Alkaline Phosphatase, Placental (ALPP) gene, ALPP (gene 250); assay: LTEA_HepaRG_ALPP: Life Technologies and Expression Analysis (LTEA) Assay for Alkaline Phosphatase, Placental (ALPP) gene using HepaRG (AID 2283468)
Procedure, shortened: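 HepaRG cells plated 48 h, then exposed in duplicate for 48 h in serum-free induction medium to 8-point half-log series from 100 uM in 0.5% DMSO. ALPP mRNA by TaqMan qRT-PCR, normalized to ACTB/GAPDH/POLR2A; bidirectional fit versus DMSO.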

[16] = read-out: Bcl-2 (BAD) gene, BAD (gene 572); assay: LTEA_HepaRG_BAD: Life Technologies and Expression Analysis (LTEA) Assay for Bcl-2 (BAD) gene using HepaRG (AID 2283469)
Procedure, shortened: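 Read-out: qRT-PCR of BAD mRNA, normalized to three housekeeping genes. Human HepaRG cultures got 48 h chemical exposure in 0.5% DMSO, duplicate eight-point half-log series topping at 100 uM. Gain or loss of signal fitted versus DMSO vehicle.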

[17] = read-out: Bcl-2 (BAX) gene, BAX (gene 581); assay: LTEA_HepaRG_BAX: Life Technologies and Expression Analysis (LTEA) Assay for Bcl-2 (BAX) gene using HepaRG (AID 2283470)
Procedure, shortened: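 Cells were thawed, plated for 48 h, moved to serum-free induction medium and dosed for 48 h (highest concentration 100 uM, half-log steps, 0.5% DMSO). Total RNA was then analysed for BAX expression by qRT-PCR.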

[18] = read-out: adenosine kinase (ADK) gene, ADK (gene 132); assay: LTEA_HepaRG_ADK: Life Technologies and Expression Analysis (LTEA) Assay for adenosine kinase (ADK) gene using HepaRG (AID 2283471)
Procedure, shortened: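 Read-out is ADK transcript level measured by qRT-PCR and normalised to three housekeeping genes. Cells are human HepaRG, dosed for 48 h at up to 100 uM in 0.5% DMSO. Gain or loss of signal is fitted against DMSO controls.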

[19] = read-out: Alpha-fetoprotein (AFP) gene, AFP (gene 174); assay: LTEA_HepaRG_AFP: Life Technologies and Expression Analysis (LTEA) Assay for Alpha-fetoprotein (AFP) gene using HepaRG (AID 2283472)
Procedure, shortened: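 Chemicals were tested on differentiated HepaRG cells for 48 hours at eight concentrations up to 100 uM, with 0.5% DMSO as vehicle. AFP expression was then quantified by qRT-PCR and analyzed for gain or loss relative to DMSO.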

Measured: AC50

Sequence of Broad substrate specificity ATP-binding cassette transporter ABCG2 (Homo sapiens) (Q9UNQ0 whole entry, looked up): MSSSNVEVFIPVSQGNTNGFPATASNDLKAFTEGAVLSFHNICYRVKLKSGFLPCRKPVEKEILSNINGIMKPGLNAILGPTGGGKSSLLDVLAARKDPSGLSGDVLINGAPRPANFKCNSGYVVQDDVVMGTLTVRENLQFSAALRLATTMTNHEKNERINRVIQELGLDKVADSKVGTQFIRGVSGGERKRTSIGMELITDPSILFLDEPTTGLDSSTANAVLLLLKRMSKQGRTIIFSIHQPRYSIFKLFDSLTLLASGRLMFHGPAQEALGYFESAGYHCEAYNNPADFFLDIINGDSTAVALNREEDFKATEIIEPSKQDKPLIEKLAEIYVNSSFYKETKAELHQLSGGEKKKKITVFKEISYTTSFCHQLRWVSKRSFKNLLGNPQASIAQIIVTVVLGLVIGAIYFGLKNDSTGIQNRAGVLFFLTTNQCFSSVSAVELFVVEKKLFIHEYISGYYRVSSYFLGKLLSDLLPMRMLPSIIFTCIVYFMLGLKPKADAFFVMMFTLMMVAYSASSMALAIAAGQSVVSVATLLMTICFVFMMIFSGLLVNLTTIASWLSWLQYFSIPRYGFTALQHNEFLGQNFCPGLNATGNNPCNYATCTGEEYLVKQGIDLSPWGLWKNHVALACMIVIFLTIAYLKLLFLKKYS

CNC(=O)/C=C(\C)OP(=O)(OC)OC
inactive: all assays above

CCN(CC)C(=O)SCc1ccc(Cl)cc1
active: [2] 41.6 µM
inactive: all other assays above

COP(=O)(OC)OC=C(Cl)Cl
inactive: all assays above

COc1nn(CSP(=S)(OC)OC)c(=O)s1
active: [2] 24.3 µM
inactive: all other assays above

COP(=S)(OC)Oc1ccc([N+](=O)[O-])cc1
active: [2] 44.2 µM
inactive: all other assays above

CCC(C)(NC(=O)c1cc(Cl)c(C)c(Cl)c1)C(=O)CCl (stereo not given)
active: [1] 80.2 µM | [2] 50.2 µM | [3] 86.5 µM | [5] 89.8 µM | [7] 89.8 µM | [9] 65.3 µM | [11] 89 µM | [12] 12.2 µM | [14] 85.1 µM | [18] 92.1 µM | [19] 76 µM
inactive: [4] | [6] | [8] | [13] | [15] | [16] | [17]

N#Cc1c(Cl)c(Cl)c(Cl)c(C#N)c1Cl
active: [1] 36.6 µM | [2] 23.1 µM | [3] 50 µM | [4] 21.2 µM | [6] 15.2 µM | [10] 47.1 µM | [17] 23.9 µM
not listed: [15]
inactive: all other assays above

COP(=S)(OC)Oc1ccc(SC)c(C)c1
active: [2] 28.8 µM | [12] 31.8 µM | [19] 10.3 µM
inactive: all other assays above

Clc1ccccc1-c1nnc(-c2ccccc2Cl)nn1
active: [2] 12.8 µM | [12] 5.64 µM
not listed: [11]
inactive: all other assays above

CC(C)OC(=O)Nc1cccc(Cl)c1
active: [2] 50 µM | [5] 50 µM
inactive: all other assays above

O=C(Nc1ccccc1)Nc1cnns1
active: [1] 73.5 µM | [2] 73.6 µM | [9] 78.6 µM | [10] 63.6 µM | [11] 89.5 µM | [14] 50 µM | [15] 78.6 µM | [19] 76.2 µM
inactive: all other assays above

O=S(=O)(O)C(F)(F)C(F)(F)C(F)(F)C(F)(F)C(F)(F)C(F)(F)C(F)(F)C(F)(F)F
inactive: [2] | [3] | [4] | [5] | [6] | [7] | [8] | [9] | [10] | [11] | [12] | [13] | [14] | [15] | [16] | [17] | [18] | [19]
active: [2] 22.6 µM | [3] 13.2 µM | [4] 13.3 µM | [10] 90.7 µM and 85.1 µM and 86.6 µM | [11] 14.2 µM and 90.7 µM | [12] 14.4 µM and 7.01 µM | [13] 50 µM and 9.92 µM | [15] 36.6 µM and 50 µM and 48 µM | [17] 50 µM and 48 µM | [18] 12.8 µM | [19] 77.9 µM and 80.1 µM and 75.8 µM
